Data taken from PubChem BioAssay (Tox21).
Records with an inconclusive call do not appear. Values without a mark were called inactive. Active and inactive are the calls of the source. The call rests on the fitted dose curve; in most records, active means well fitted inhibition curve with a large enough effect in the repeat runs; inconclusive means weak or mixed curves; inactive means no such curve, though single readings can be large or run the other way.

biological target: Cytochrome P450 3A4 (Homo sapiens) (UniProt P08684); test: Cytochrome P450 Family 3 Subfamily A Member 4 (CYP3A4) small molecule antagonists: luciferase reporter qHTS assay (AID 1671201); details: P450-Glo CYP3A4 enzyme, luciferin luminescence, 1 h; series mostly up to 115 µM; activity change, negative = inhibition: at the top concentration; further: nearly all actives have a fitted effect of over 50% in size
In short: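 Luminescent readout (RLU) proportional to CYP3A4 activity, from luciferin generated off a proluciferin substrate. Enzyme–substrate mix plus compound 10 min at room temp, NADPH regeneration 1 h, detection reagent 20 min.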
On the % scale 0 is the no-effect control and ±100 the full control effect; potency means the concentration at half of the fitted maximal effect.

Sequence of Cytochrome P450 3A4 (Homo sapiens) (P08684 whole entry, looked up): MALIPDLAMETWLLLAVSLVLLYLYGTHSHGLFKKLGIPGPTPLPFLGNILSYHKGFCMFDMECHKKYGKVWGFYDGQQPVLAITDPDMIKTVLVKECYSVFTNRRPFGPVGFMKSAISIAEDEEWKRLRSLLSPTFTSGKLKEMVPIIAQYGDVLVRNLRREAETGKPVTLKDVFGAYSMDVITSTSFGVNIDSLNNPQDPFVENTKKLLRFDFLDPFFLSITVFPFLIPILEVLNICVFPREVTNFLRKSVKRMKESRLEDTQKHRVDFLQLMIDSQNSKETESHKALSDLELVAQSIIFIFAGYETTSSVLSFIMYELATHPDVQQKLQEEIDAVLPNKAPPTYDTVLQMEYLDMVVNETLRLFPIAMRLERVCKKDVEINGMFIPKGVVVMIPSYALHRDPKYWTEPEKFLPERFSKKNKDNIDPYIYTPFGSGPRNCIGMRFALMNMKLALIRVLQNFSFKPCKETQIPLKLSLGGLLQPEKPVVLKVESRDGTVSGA

SMILES | activity change, negative = inhibition | Potency
O=C(O)c1cc(-c2ccc(F)cc2F)ccc1O | 46.5% [at 52.9 µM] | 
Cc1cc(C(C#N)c2ccc(Cl)cc2)c(Cl)cc1NC(=O)c1cc(I)cc(I)c1O (stereo unspecified) | -8.6% [at 52.9 µM] | 
CCCCCC(C)OC(=O)COc1ccc(Cl)c2cccnc12 (stereo unspecified) |  | 12.6 µM (active)
O=C(O)c1cc(=O)c2ccccc2o1 | 8.01% [at 52.9 µM] | 
CC1=Nc2ccccc2C1(C)C |  | 63.4 µM (active)
S=c1nccc[nH]1 | 9.15% | 
Clc1sc(Cl)c(Cl)c1Cl | 1.59% | 
Cc1ccc(O)c(N)c1 |  | 15.9 µM (active)
S=C([S-])NCCNC(=S)[S-].S=C([S-])NCCNC(=S)[S-].[Mn+2].[Zn+2] | 2.48% [at 52.9 µM] | 
c1ccsc1 | 15.4% | 
CC[C@H](C)COC(=O)/C=C/c1ccc(N=Cc2ccc(OC)cc2)cc1 |  | 5.63 µM (active)
CC(=O)CC(=O)Nc1ccc(S(=O)(=O)O)cc1 | 6.28% | 
O=c1oc2cc(O)ccc2c2oc3cc(O)ccc3c12 |  | 19.2 µM (active)
C=CC(=O)OCCOC(=O)C=C | 0.434% | 
CCN(CC)c1ccc2c(-c3ccc(S(=O)(=O)O)cc3S(=O)(=O)[O-])c3ccc(=[N+](CC)CC)cc-3oc2c1 |  | 14.6 µM (active)
Cc1cccc2cccnc12 | 3.22% | 
